According to PubChem BioAssay AID1159580 (chemical genetic matrix, 2015):
Values joined by “and” are separate entries in the source; they are usually repeats but may differ in a detail not shown here. Equal values may be shown once. Among all 5,500 compounds or so, about 2,000 (36%) were called active. Not shown: some 18% with an inconclusive outcome. Cut-off read from the data, not from the text of the source: active = normalized growth mostly below about 0.91 (no sharp cut-off); inconclusive = no clear call, values can overlap the other calls; inactive = mostly above about 0.92. The list shows a part of the results.

Assay: chemical genetic growth profiling, strain panel (AID 1159580);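 note: tested at 20 µM; growth read once vehicle control cultures reached saturation at 30 °C; 1 = growth at the plate median or of vehicle wells; lower values mean less growth of the strain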
Settings: S. cerevisiae deletion strains, growth OD

Measured: normalized growth

NCC(N)C(=O)c1ccccc1 (stereo not drawn)
inactive: locus YAL013W, strain DEP1, hits give low values 1.01 | locus YAL021C, strain ccr4, hits give low values 0.979 | locus YAL026C, strain drs2, hits give low values 1.06 | locus YAL030W, strain snc1, hits give low values 1.02 | locus YBL061C, strain skt5, hits give low values 1.03 | locus YBR009C, strain hhf1, hits give low values 1.04 | locus YBR021W, strain FUR4, hits give low values 0.993 | locus YBR023C, strain chs3, hits give low values 1.02 | locus YBR171W, strain sec66, hits give low values 1.04 | locus YBR229C, strain ROT2, hits give low values 1.01 | locus YBR231C, strain swc5, hits give low values 1.02 | locus YBR279W, strain paf1, hits give low values 1.03 | locus YCL011C, strain gbp2, hits give low values 1.02 | locus YCL016C, strain dcc1, hits give low values 1.01 | locus YCL029C, strain bik1, hits give low values 0.995 | locus YCL061C, strain MRC1, hits give low values 1.03 | locus YCL069W, strain vba3, hits give low values 1.02 | locus YCR088W, strain abp1, hits give low values 1.02 | locus YDL005C, strain med2, hits give low values 1.03 | locus YDL035C, strain GPR1, hits give low values 1.02 | locus YDL040C, strain nat1, hits give low values 1.02 | locus YDL074C, strain BRE1, hits give low values 1.01 | locus YDL101C, strain DUN1, hits give low values 1.01 | locus YDL185W, strain tfp1, hits give low values 1 | locus YDL192W, strain arf1, hits give low values 1.01 | locus YDR001C, strain nth1, hits give low values 1.01 | locus YDR069C, strain doa4, hits give low values 1.02 | locus YDR101C, strain arx1, hits give low values 0.997 | locus YDR137W, strain rgp1, hits give low values 1.03 | locus YDR150W, strain NUM1, hits give low values 1.01 | locus YDR159W, strain sac3, hits give low values 1.05 | locus YDR162C, strain NBP2, hits give low values 1.02 | locus YDR195W, strain ref2 1.01 | locus YDR297W, strain sur2, hits give low values 1.02 | locus YDR318W, strain mcm21, hits give low values 1.01 | locus YDR334W, strain swr1, hits give low values 1.02 | locus YDR335W, strain msn5, hits give low values 1.03 | locus YDR388W, hits give low values 0.998 | locus YDR392W, strain spt3, hits give low values 0.962 | locus YDR502C, strain sam2, hits give low values 0.988 | locus YEL003W, strain gim4, hits give low values 1.04 | locus YEL037C, strain rad23, hits give low values 1.03 | locus YEL061C, strain CIN8 (second series), hits give low values 1.03 | locus YEL061C, strain CIN8, hits give low values 1.01 | locus YER015W, strain faa2, hits give low values 1.03 | locus YER016W, strain bim1, hits give low values 1.03 | locus YER110C, hits give low values 1 | locus YER111C, strain swi4, hits give low values 1.03 | locus YER155C, strain BEM2 (second series), hits give low values 0.99 | locus YER155C, strain BEM2, hits give low values 1.01 | locus YER167W, strain BCK2, hits give low values 1.01 | locus YFR010W, strain ubp6, hits give low values 1.03 | locus YGL078C, strain dbp3, hits give low values 1.02 | locus YGL086W, strain mad1, hits give low values 0.999 | locus YGL167C, strain pmr1, hits give low values 1.03 | locus YGL173C, strain kem1, hits give low values 1.06 | locus YGL227W, strain vid30, hits give low values 1.02 | locus YGL240W, strain doc1, hits give low values 1.01 | locus YGL248W, strain PDE1, hits give low values 1.02 | locus YGL253W, strain hxk2, hits give low values 1.05 | locus YGR135W, strain pre9, hits give low values 1 | locus YGR229C, strain SMI1, hits give low values 1.02 | locus YGR252W, strain gcn5, hits give low values 0.96 | locus YHR013C, strain ard1, hits give low values 1.04 | locus YHR027C, strain rpn1, hits give low values 1.04 | locus YHR030C, strain SLT2, hits give low values 1.01 and 0.973 | locus YHR079C, strain IRE1 (second series), hits give low values 1 | locus YHR079C, strain IRE1, hits give low values 0.97 | locus YHR094C, strain hxt1, hits give low values 0.996 | locus YHR129C, strain ARP1, hits give low values 1.01 | locus YHR142W, strain chs7, hits give low values 1.05 | locus YHR200W, strain rpn10, hits give low values 0.999 | locus YIL066C, strain RNR3, hits give low values 1.01 | locus YIL073C, strain SPO22, hits give low values 0.986 | locus YIL125W, strain kgd1, hits give low values 1 | locus YIR030C, strain dcg1, hits give low values 1 | locus YJL092W, strain hpr5, hits give low values 1.03 | locus YJL095W, strain BCK1 (second series), hits give low values 1.03 | locus YJL095W, strain BCK1, hits give low values 1.02 and 0.963 | locus YJL115W, strain asf1, hits give low values 1.03 | locus YJL129C, strain trk1, hits give low values 1.04 | locus YJL134W, strain LCB3, hits give low values 1.01 | locus YJL154C, strain vps35, hits give low values 1.02 | locus YJL164C, strain tpk1, hits give low values 1.03 | locus YJL166W, strain qcr8, hits give low values 1.02 | locus YJL168C, strain set2, hits give low values 1.01 | locus YJL187C, strain SWE1 (second series), hits give low values 1 | locus YJL187C, strain SWE1, hits give low values 1.05
